Results as given in the supplement of paper PMC10849652.
The full data set covers some 7,900 targets. This sample favours those with a hit. About 0.6% of all pairs of compound and target were hits.

What was measured:
Experiment in all cases: log2 fold change, soluble protein after heating vs DMSO (PISA); higher = thermal stabilisation; K562 cells, 10 uM, 30 min; active = over 0.2 and 3.5 SD of the protein, either way, in both replicates (recomputed)
erlotinib = compound: C#Cc1cccc(Nc2ncnc3cc(OCCOC)c(OCCOC)cc23)c1 [erlotinib]
In short: (§1)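 K562 cells at 2×10^6 cells/mL were treated with 10 μM compound for 30 min. Aliquots were heated for 3 min across 48°C-58°C, pooled, and extracted in PBS with 0.5% NP-40 at 4°C; soluble protein was the supernatant after 21,000xg for 90 min. Soluble protein was quantified by TMTpro 16plex LC-MS/MS with channel sums equalised, and reported as log2 fold change in thermal stability against DMSO controls, with values from duplicates.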

[1] = compound: C/C(=N\NC(=O)C1=CC(=CC=C1)S(=O)(=O)N2CCOCC2)/C3=C(C=CC(=C3)Cl)O
In short: as §1

[2] = compound: C1=CC(=C(C=C1Cl)C2=NC3=NC=CN=C3C(=N2)NC4=CC=NC=C4)F
In short: as §1

[3] = compound: C1=CC(=CC=C1C2=NC3=C(N2)C=C(C=C3)C(=O)N)OC4=CC=C(C=C4)Cl
In short: as §1

[4] = compound: C1=CC2=C(C=CC(=C2)/C=C\3/C(=O)NC(=NCC4=CC=CS4)S3)N=C1
In short: as §1

[5] = compound: C1=CC2=NC=CN=C2C=C1/C=C/3\C(=O)NC(=O)S3
In short: as §1

[6] = compound: C1=CC=C(C=C1)C2=NC(=C(N2)C3=CC=NC=C3)C4=CC(=C(C=C4)Cl)O
In short: as §1

[7] = compound: C1=CC=C2C(=C1)C3=NNC4=CC=CC(=C43)C2=O
In short: as §1

[8] = compound: C1CCN(C1)C(=O)NC2=CC=CC(=C2)NC3=NC=C(C(=N3)NCCC4=CN=CN4)Br
In short: as §1

[9] = compound: C1CN(CCC1(CC2=CC=C(C=C2)Cl)N)C3=NC=NC4=C3C=CN4
In short: as §1

IRAK-1-4 Inhibitor I = compound: C1COCCN1CCN2C3=CC=CC=C3N=C2NC(=O)C4=CC(=CC=C4)[N+](=O)[O-] [IRAK-1-4 Inhibitor I]
In short: as §1

ibrutinib = compound: C=CC(=O)N1CCC[C@@H](n2nc(-c3ccc(Oc4ccccc4)cc3)c3c(N)ncnc32)C1 [ibrutinib]
In short: as §1

[10] = compound: CC(=O)c1cnc2ccc(-c3cc(Cl)c(O)c(Cl)c3)nc2c1N[C@H]1CC[C@H](CN(C)C)CC1
In short: as §1

ralimetinib = compound: CC(C)(C)Cn1c(N)nc2ccc(-c3[nH]c(C(C)(C)C)nc3-c3ccc(F)cc3)nc21 [ralimetinib]
In short: as §1

[11] = compound: CC(C)(O)CC(=O)NCCn1ccc2ncnc(Nc3ccc(Oc4cccc(C(F)(F)F)c4)c(Cl)c3)c21
In short: as §1

[12] = compound: CC(C)C1=C2N=C(C=C(N2N=C1)NCC3=CC=CC=C3)NCCCCCCN
In short: as §1

[13] = compound: CC(C)C[C@@H](C=O)NC(=O)[C@H](CC(C)C)NC(=O)[C@H](CC(C)C)NC(=O)OCc1ccccc1
In short: as §1

pinometostat = compound: CC(C)N(C[C@H]1O[C@@H](n2cnc3c(N)ncnc32)[C@H](O)[C@@H]1O)[C@H]1C[C@@H](CCc2nc3cc(C(C)(C)C)ccc3[nH]2)C1 [pinometostat]
In short: as §1

[14] = compound: CC1=C(C(CC(=O)N1)C2=CC=C(C=C2)C(F)(F)F)C(=O)NC3=C(C=C4C(=C3)C=NN4)F
In short: as §1

[15] = compound: CC1=C(C2=C(C=C1)C(=O)C3=CC=CC=C3N2CCCN)C
In short: as §1

Measured: log2 fold change

TOP2A isoform 4 (UniProt P11388)
UniProt P11388, sequence (P11388 whole entry, looked up): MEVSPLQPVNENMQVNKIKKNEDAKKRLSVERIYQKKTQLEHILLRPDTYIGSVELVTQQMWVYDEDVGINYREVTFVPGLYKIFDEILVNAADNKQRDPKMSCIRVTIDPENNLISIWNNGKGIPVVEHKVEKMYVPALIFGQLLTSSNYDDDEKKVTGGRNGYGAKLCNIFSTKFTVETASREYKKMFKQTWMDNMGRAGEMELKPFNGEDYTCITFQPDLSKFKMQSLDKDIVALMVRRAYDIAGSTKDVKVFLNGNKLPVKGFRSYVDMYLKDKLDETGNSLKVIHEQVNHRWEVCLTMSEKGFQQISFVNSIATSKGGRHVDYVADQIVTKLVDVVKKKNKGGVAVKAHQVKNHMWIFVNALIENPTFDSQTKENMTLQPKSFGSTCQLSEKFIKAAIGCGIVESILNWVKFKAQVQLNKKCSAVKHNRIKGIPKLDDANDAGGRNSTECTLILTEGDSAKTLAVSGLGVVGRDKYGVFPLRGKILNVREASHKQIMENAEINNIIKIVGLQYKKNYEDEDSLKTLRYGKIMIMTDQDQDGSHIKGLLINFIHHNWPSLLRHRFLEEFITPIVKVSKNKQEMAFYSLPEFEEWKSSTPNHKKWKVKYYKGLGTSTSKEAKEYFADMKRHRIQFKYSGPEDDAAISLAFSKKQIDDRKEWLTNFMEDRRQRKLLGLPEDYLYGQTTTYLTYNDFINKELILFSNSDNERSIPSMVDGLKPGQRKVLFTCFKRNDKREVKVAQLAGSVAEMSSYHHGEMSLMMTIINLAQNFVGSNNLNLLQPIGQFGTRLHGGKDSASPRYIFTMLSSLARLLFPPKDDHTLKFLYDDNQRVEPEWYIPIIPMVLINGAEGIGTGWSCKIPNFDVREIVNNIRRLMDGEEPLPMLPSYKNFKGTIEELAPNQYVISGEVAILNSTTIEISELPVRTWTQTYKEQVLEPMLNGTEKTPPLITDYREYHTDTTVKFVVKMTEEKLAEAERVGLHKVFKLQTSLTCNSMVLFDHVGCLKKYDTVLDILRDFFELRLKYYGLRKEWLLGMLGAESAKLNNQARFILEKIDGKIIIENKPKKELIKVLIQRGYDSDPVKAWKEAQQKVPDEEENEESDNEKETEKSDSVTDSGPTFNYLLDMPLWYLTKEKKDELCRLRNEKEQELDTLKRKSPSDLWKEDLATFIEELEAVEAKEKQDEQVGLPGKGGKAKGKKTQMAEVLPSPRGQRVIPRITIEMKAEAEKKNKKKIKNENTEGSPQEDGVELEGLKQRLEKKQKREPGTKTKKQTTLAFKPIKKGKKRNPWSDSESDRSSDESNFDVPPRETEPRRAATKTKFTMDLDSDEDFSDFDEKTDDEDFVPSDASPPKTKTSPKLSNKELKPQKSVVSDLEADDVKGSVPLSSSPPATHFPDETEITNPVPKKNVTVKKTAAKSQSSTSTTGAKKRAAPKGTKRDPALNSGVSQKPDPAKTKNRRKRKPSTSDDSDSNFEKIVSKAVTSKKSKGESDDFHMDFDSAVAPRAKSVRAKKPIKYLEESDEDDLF
inactive: erlotinib 0.008 | [1] -0.124 | [2] -0.429 | [3] 0.094 | [4] -0.061 | [5] 0.23 | [6] 0.077 | [7] 0.053 | [8] 0.073 | [9] -0.219 | IRAK-1-4 Inhibitor I -0.145 | ibrutinib 0.116 | [10] 0.154 | ralimetinib 0.324 | [11] 0 | [12] -0.125 | [13] 0.261 | pinometostat 0.533 | [14] 0.041
active: [15] -0.968

TRAPPC8 (UniProt Q9Y2L5)
UniProt Q9Y2L5, sequence (Q9Y2L5 whole entry, looked up): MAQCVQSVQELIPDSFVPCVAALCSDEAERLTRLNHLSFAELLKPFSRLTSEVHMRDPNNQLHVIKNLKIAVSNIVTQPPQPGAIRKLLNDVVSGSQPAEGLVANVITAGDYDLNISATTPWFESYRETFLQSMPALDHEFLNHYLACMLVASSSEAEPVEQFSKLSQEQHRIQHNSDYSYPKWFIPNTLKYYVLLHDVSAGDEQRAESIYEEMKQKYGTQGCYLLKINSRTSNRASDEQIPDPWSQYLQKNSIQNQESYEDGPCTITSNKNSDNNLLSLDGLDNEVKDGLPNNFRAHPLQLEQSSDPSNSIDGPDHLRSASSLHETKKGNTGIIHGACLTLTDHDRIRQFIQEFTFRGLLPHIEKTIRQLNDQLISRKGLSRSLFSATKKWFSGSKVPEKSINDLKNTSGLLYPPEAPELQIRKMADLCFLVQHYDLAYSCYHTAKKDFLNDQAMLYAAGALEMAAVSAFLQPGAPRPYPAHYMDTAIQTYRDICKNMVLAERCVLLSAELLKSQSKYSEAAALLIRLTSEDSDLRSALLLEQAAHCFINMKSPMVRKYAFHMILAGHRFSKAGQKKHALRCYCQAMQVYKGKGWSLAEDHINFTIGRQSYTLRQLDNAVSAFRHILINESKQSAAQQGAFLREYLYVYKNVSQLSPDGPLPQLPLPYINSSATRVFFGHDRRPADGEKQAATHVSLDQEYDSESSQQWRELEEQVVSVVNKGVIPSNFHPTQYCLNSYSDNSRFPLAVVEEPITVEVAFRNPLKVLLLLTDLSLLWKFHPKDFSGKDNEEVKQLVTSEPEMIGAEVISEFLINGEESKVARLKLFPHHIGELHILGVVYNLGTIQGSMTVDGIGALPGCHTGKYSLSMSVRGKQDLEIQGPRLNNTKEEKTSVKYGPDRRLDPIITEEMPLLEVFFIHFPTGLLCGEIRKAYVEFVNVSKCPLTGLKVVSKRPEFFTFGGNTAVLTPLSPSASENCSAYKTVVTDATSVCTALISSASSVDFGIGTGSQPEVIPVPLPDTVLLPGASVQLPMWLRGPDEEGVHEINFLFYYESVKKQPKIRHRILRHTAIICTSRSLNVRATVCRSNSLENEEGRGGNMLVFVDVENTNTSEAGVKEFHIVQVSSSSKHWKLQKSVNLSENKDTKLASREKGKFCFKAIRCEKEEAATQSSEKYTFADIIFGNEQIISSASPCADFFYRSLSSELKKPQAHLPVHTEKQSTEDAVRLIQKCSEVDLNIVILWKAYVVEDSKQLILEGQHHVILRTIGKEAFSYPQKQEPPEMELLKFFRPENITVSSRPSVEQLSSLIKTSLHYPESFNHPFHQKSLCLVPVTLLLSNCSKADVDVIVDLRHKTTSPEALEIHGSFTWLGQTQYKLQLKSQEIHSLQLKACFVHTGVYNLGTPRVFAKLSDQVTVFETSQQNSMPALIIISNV
inactive: erlotinib 0.024 | [1] 0.118 | [2] -0.012 | [3] 0.027 | [4] 0.094 | [5] -0.007 | [6] -0.068 | [7] -0.018 | [8] -0.011 | [9] -0.036 | IRAK-1-4 Inhibitor I -0.02 | ibrutinib 0.015 | [10] -0.02 | ralimetinib 0.011 | [11] -0.056 | [12] -0.071 | [13] 0.044 | pinometostat 0.072 | [14] 0.002 | [15] 0.003

TNNC2 (UniProt P02585)
UniProt P02585, sequence (P02585 whole entry, looked up): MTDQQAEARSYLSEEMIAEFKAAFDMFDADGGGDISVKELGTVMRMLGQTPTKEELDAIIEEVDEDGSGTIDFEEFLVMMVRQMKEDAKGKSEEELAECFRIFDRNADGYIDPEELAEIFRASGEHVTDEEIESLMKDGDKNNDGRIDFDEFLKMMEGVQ
inactive: erlotinib 0.035 | [1] -0.007 | [2] -0.004 | [3] 0.018 | [4] 0.047 | [5] 0.026 | [6] -0.058 | [7] -0.026 | [8] 0.101 | [9] -0.449 | IRAK-1-4 Inhibitor I 0.042 | ibrutinib 0.012 | [10] 0.004 | ralimetinib -0.068 | [11] 0 | [12] 0.116 | [13] 0.025 | pinometostat -0.067 | [14] -0.005 | [15] 0.114
